Laboratory results: PubChem BioAssay AID1851 (National Center for Advancing Translational Sciences (NCATS), 2009)
“And” between values parts separate entries of the source, which are not always exact repeats. Equal values may be shown once. Screen size: about 16,000 compounds; about 2,600 (16%) were called active. Roughly 20% stayed inconclusive and do not appear here. Calls follow the shape of the dose curve; as a rule, active = well fitted curve in the direction sought with a large enough effect; inconclusive = small, poorly fitted or top-dose-only effect, or effect the other way; inactive = no such curve, though single readings can be large or run the other way. A selection follows. Some compounds were tested as several samples or in several runs, with calls that do not always agree.

The compounds below were run against Cytochrome P450 2D6 (Homo sapiens) (UniProt P10635) (assay: Cytochrome panel assay with activity outcomes). Details: recombinant CYP, pro-luciferin dealkylation, luminescence, p450-cyp2d6; series mostly up to 57.1 µM; activity, negative = inhibition: at the top concentration.
% is scaled to controls: 0 for no effect and ±100 for the full control effect.

Cytochrome P450 2D6 (Homo sapiens), sequence (P10635 whole entry, looked up): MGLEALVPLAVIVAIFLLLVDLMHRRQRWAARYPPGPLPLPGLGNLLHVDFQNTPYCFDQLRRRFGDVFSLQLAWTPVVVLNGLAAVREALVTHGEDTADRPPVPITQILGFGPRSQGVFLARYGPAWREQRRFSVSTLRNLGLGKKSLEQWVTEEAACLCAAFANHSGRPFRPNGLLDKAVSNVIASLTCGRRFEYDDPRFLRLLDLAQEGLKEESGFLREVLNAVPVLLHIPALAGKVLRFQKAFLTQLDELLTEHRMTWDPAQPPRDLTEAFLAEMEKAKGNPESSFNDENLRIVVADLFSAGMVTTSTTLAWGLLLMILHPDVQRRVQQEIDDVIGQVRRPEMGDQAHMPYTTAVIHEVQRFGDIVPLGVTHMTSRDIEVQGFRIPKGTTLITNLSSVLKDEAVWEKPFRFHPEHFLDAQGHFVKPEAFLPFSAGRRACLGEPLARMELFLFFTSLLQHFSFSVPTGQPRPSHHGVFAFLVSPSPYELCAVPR

Structure (SMILES)	AC50	activity, negative = inhibition
N#CC1=C(N)OC2=C(C(=O)CCC2)C12CCC1(CC2)OCCO1	–	-8.51% (inactive)
Cc1cc(NC(=O)c2c([N+](=O)[O-])cnn2C)no1	inactive	–
NCC[C@H]1CCC[C@H](CCN)N1	–	-7.7% (inactive)
O=c1[nH]ncc2c3ccccc3n(Cc3ccccc3)c12	–	9.17% (inactive)
CO/N=C(\C)CCN1CCCc2nc(C)c(C)cc21	3.98 µM (active)	–
O=C(COc1ccccc1-c1ccccc1)N/N=C/c1cccc2ccccc12	–	-20.7% (inactive)
CCOc1ccc(OCc2ccc(C(=O)N3CCc4ccccc4C3)o2)cc1	–	-27.5% (inactive)
O=c1nc(N2CCOCC2)ccn1-c1nc(-c2ccccc2)oc1-c1ccccc1	–	-8.85% (inactive)
CCCCn1nc2cc(C(=O)NCc3ccc(C(F)(F)F)cc3C(F)(F)F)ccc2c1OCC	–	-27.7% (inactive)
C[C@@H](CN1c2ccccc2Sc2ccccc21)N(C)C	2 µM (active) and 316 nM (active)	–
C/C(=N\[N+](C)(C)C)c1ccc(C)c(C)c1	–	-19.6% [at 11.4 µM] (inactive)
COc1cc2cc(CN(CCCO)S(=O)(=O)c3ccccc3Cl)c(=O)[nH]c2cc1OC	–	5.86% (inactive)
CN1CCN(c2ncnc3ccc(-c4cccc(NS(C)(=O)=O)c4)cc23)CC1	–	3.66% (inactive)
O=C(O)CCC(=O)N1CCc2cc(S(=O)(=O)N3CCCCC3)ccc21	–	4.95% (inactive)
O=[N+]([O-])c1cccc(-c2nc(-c3cccs3)c(-c3cccs3)[nH]2)c1	15.8 µM (active)	–
CCOC(=O)CN1N=C(/C=C/c2ccc(C)cc2)CCC1=O	inactive	–
CC(C)C(NC(=O)OCc1ccccc1)C(=O)O (stereo not given)	–	23.6% (inactive)
Cn1c(=O)c(-c2ccc(F)c(F)c2)nc2cncnc21	–	-1.7% (inactive)
O=c1c(-c2cccs2)nc2cnc(N3CCOCC3)nc2n1-c1ccccc1	–	-9.01% (inactive)
CCCn1nnnc1NC(=O)c1ccc(C)cc1Cl	inactive	–
O=C(O)c1ccccc1-c1ccccc1C(=O)Nc1ccc2c(c1)Cc1cc(F)ccc1-2	–	-13.4% [at 11.4 µM] (inactive)
O=C(c1cnc(N2CCN(c3ncccn3)CC2)c2ccccc12)N1CCN(c2ccccn2)CC1	11.2 µM (active)	–
O=C(Nc1ccc(Cl)cc1C(F)(F)F)c1ccc(Cl)cc1	0.282 µM (active)	–
COc1ccc(-n2c(CNC(=O)c3cc(OC)c(OC)c(OC)c3)n[nH]c2=S)cc1	–	-2.75% (inactive)
O=S(=O)(c1cccc2c(I)cccc12)N1CCCNCC1	10 µM (active)	–

Structure (SMILES)	AC50	activity, negative = inhibition
NCCCCN	–	0.962% (inactive)
CCOc1ccc(CCNC(=O)CCCN2C(=O)c3ccccc3C2=O)cc1OCC	–	-8.45% (inactive)
Oc1ccc([C@@H]2CNCCc3c2cc(O)c(O)c3Cl)cc1	inactive and 3.16 µM (active)	–
Cc1ccc(S(=O)(=O)N2CCN(C(=O)C3COc4ccccc4O3)CC2)cc1C (stereo not given)	–	-29.7% (inactive)
COC(=O)c1c(C)nc2ccccc2c1C(=O)O	–	8.63% (inactive)
CN(c1ccc(C(=O)NC2CC3CCC2C3)cc1)S(C)(=O)=O (stereo not given)	–	27.3% (inactive)
NC(=O)C1CCN(C(=O)CN2C(=O)c3ccccc3S2(=O)=O)CC1	–	8.05% (inactive)
Cc1cc(NC(=O)c2nn(C)c(C)c2[N+](=O)[O-])no1	–	14.3% (inactive)
CC(C)[C@H]1C(=O)C(C(N)=O)=C(O)[C@]2(O)C(=O)C3=C(O)c4c(O)ccc(N(C)C)c4C[C@H]3C[C@@H]12	–	-0.683% (inactive)
CS(=O)(=O)N(CC(=O)Nc1cccc(F)c1)c1cccc([N+](=O)[O-])c1	0.631 µM (active)	–
O=C(CCN1CCN(CC(=O)Nc2ccccc2Cl)CC1)Nc1ccccc1F	1.26 µM (active)	–
COc1cc(C(=O)N2CCC(NC(=O)C(Cc3ccc(C(C)C)cc3)NC(C)=O)CC2)cc(OC)c1OC (stereo not given)	–	-11.8% (inactive)
CCOc1cc2c(C)cc(=O)oc2cc1Cl	–	-2.51% (inactive)
Cc1noc(C)c1-c1cncnc1N(C)Cc1ccco1	–	-10.5% (inactive)
CC(C)(C)C(=O)[C@H]([C@@H](c1ccccc1)N1CCOCC1)N1CCOCC1	–	6.76% [at 11.4 µM] (inactive)
COc1ccc(Oc2ncc3ncc(=O)n(C[C@H]4CCCO4)c3n2)cc1	–	4.88% (inactive)
O=C(Nc1ccc(Br)cc1)C1CCC(=O)N1Cc1ccccc1Cl (stereo not given)	–	-23.9% (inactive)
CCN(C(=S)Nc1ccccc1F)C1CCCCC1	inactive	–
CCOC(=O)N/N=C1/C[C@@H](O)[C@@H](O)[C@@H]2[C@@H]3C(=O)N(C(C)(C)C)C(=O)[C@H]3CC[C@@H]12	–	-10.6% [at 11.4 µM] (inactive)
CO[C@@H]1COC(=O)[C@H]2CCCN2C(=O)[C@@H](C)COC(=O)[C@H](COCc2ccccc2)NC(=O)C/C=C\[C@H]1C	–	1.71% [at 11.4 µM] (inactive)
Cc1cc(N)c2ccccc2[n+]1CCCCCCCCCC[n+]1c(C)cc(N)c2ccccc21	10 µM (active) and 15.8 µM (active)	–
COc1cccc(-c2cc(NCc3cccs3)ncn2)c1	12.6 µM (active)	–
COc1cccc(C(=O)Nc2ccc(-c3nnc(-c4ccco4)o3)cc2)c1	–	3.61% (inactive)
COc1cc(C(=O)Nc2ccc(-c3nnc(-c4ccco4)o3)cc2)cc(OC)c1OC	–	12.8% (inactive)
CCc1ccc(NC(=O)CSc2nc3cc(C(=O)OC)ccc3c(=O)n2Cc2ccco2)cc1	–	2.28% (inactive)
